aSyn yeast inh: inhibitors of alpha-synuclein toxicity in yeast | Yeast expressing alpha-synuclein, growth rescue, BacTiter-Glo, 24 h | Potency, µM (titrated, usually from 46.1 µM), inactives show at the top dose growth rescue (activation), hits mostly activators | actives 0.14% (n = 370,000) | AID 652106; further: % of control where 0% means no effect; nearly all actives have a fitted effect of over 65% in size
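Readout is rescue of growth in alpha-synuclein-expressing yeast, so inhibitors of toxicity appear as activators. Growth after 24 hr at 30 deg C in galactose medium is quantified by luminescence.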
TDP43 rescue: rescues yeast growth from TDP-43 toxicity. TDP-43 expressing yeast growth rescue, BacTiter-Glo, 24 h. Potency, µM (series often up to 46.1 µM), inactives show at the top dose growth rescue (activation), hits mostly activators. actives 1.8% (n = 410,000). AID 652104; further: % of control where 0% means no effect; nearly all actives have a fitted effect of over 50% in size
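Cell-based yeast growth screen: TDP-43 expression induced in galactose, inoculum OD600=0.02 after raffinose pregrowth to mid-log. Read-out BacTiter-Glo luminescence at 24 hr, 30 deg C; inhibition of toxicity seen as signal increase.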
FUS yeast rescue: FUS proteinopathy suppression in yeast | S. cerevisiae FUS-expressing, growth rescue, OD600, 24 h | Potency, µM (highest dose often 76.6 µM), most hits filed as activators | actives 0.24% (n = 390,000) | AID 1347120;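 further: plate controls were DMSO vehicle for no effect and reference control for full effect; nearly all actives have a fitted effect of over 55% in size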
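Yeast expressing FUS under galactose induction, OD 0.005 in 2% galactose medium; compounds in a dilution series, 24 h at 30C. Growth rescue by absorbance at 600 nm; CP55940 positive control, DMSO negative.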
uPA surface inh: inhibitors of cell surface uPA generation; cell surface uPA generation assay, qHTS; Potency, µM (titrated, usually from 38.3 µM), without a hit: at the highest dose activity change, negative = inhibition, usual class: inhibitors; actives 0.31% (n = 330,000); active means well fitted inhibition curve with a large enough effect; inconclusive means small, poorly fitted or top-dose-only effect; inactive means no such curve, though single readings can be large or run the other way; tested in mouse RAW 264.7 cells; further: on the % scale 0 is the no-effect control and ±100 the full control effect; nearly all actives have a fitted effect of over 55% in size
BCR signal inh: blocks chronic active B-cell receptor signaling; actives 0.05% (n = 340,000); ABC-DLBCL IkBa-CBG/CBR reporter, luminescence ratio, 4 h; AID 493014; Potency, µM (top dose mostly 46.1 µM), for inactives: top-dose activity change, negative = inhibition, usual class: inhibitors; active means well fitted inhibition curve with a large enough effect in the signal ratio, with a control signal flat, not every such curve was filed as active; inconclusive means small, poorly fitted or top-dose-only effect, or effect the other way, or a change in a side signal; the % refers to the signal ratio;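 further: plate controls were basal doxycycline-induced cells for no effect and cells given 10 µM MG132 for full effect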
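TMD8 human ABC-DLBCL cells with doxycycline-inducible IκBα–green luciferase fusion and unfused red luciferase, in 0.5% FBS medium; compounds up to 46 uM, 4 h at 37C. Green/red luminescence ratio, filter-overlap corrected, fitted to concentration-response curves.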
Abeta rescue: restores growth of yeast expressing A-beta42 peptide; yeast expressing A-beta42, growth rescue, OD600, 48 h; response scale: 0% DMSO, 100% iron-clioquinol control; Potency, µM (series often up to 46.1 µM), most hits filed as activators; actives 0.063% (n = 410,000); further: nearly all actives have a fitted effect of over 55% in size
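Yeast A-beta toxicity model in growth medium with pinned compounds, 48 h at 30 C; growth read as absorbance at 600 nm. Normalized to FeCl3/clioquinol equimolar mix (positive) and DMSO (negative).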
Starred values were filed as active, the others as inactive; i = inactive; ? = inconclusive; · = no result shown; ! = not active in a repeat; [ ] = another dose, or the depositor's remark. This is a sample that favours compounds with a hit; in the whole collection about 2.3% have one here. Unless noted, the call rests on the fitted dose curve; in most records, active means well fitted curve in the direction sought with a large enough effect; inconclusive means small, poorly fitted or top-dose-only effect, or another doubt; inactive means no such curve, though single readings can be large; an effect the other way counts as inactive or inconclusive. Potency means the concentration at half of the fitted maximal effect.

SMILES | aSyn yeast inh | TDP43 rescue | FUS yeast rescue | uPA surface inh | BCR signal inh | Abeta rescue
N#Cc1ccc(CSc2nnc(-c3ccncc3)n2CCc2ccccc2)cc1 | -0.4% | 10.0% | i | -6.3% | -1.2% | i
CCN(CC)c1cc(C)nc2nc(-c3ccc(C)cc3)nn12 | · | 20µM* | i | · | · | i
COc1cccc(CNC(=O)CCCN2C(=O)COc3ccc(C)cc32)c1OC | · | · | i | · | · | ·
CCOC(=O)N1CCN(C(=O)c2ccc3c(c2)N=C(C)c2cc(Cl)ccc2S3)CC1 | -1.5% | 24.2% | i | -0.1% | -8.8% | i
Cc1ccc2c(c1)C(=O)CC(c1ccc3c(c1)OCCO3)O2 (stereo unspecified) | -14.1% | 11.2µM* | i | 4.1% | 1.1% | i
COc1ccccc1NS(=O)(=O)c1ccc(Br)s1 | 22.0% | 11.2µM* | i | -0.1% | -5.8% | i
CCSc1nc(-c2ccc(OC)cc2)cc(-c2ccccc2)c1C#N | 14.5% | -20.8% | i | · | 13.3% | i
CCCCCCCNC1=CC(=O)CC(c2ccccc2)C1 (stereo unspecified) | 16.5% | 20µM* | i | 8.91µM* | -8.8% | i
N#C/C(=C\Nc1ccccc1O)c1nc2ccccc2o1 | -40.5% | 7.08µM* | i | -2.3% | ? | i
COc1ccc(OC(C)C(=O)N(C)Cc2nc(-c3ccccc3)no2)cc1 (stereo unspecified) | 0.7% | ? | i | -2.5% | 0.9% | i
FC(F)(F)c1ccccc1C1=CC(c2ccccc2)n2ncnc2N1 (stereo unspecified) | -1.4% | 17.8µM* | i | 1.8% | · | i
Cc1cc(NC(=S)NC(=O)c2ccco2)c2ccccc2n1 | 0.1% | 8.1% | i | -5.6% | 15.6% | i
O=C(Cc1ccc(F)cc1)Nc1nccs1 | -10.1% | 9.0% | i | 4.0% | -1.4% | i
Cn1cccc1CNC(=O)Nc1ccc(Cl)cc1 | -12.5% | -5.8% | ? | -0.7% | ? | i
CCCCc1ccc(NC(=S)NCc2cccc(OC)c2)cc1 | -17.0% | -6.4%[0.397 µM] | i | 0.9% | ? | 10µM*
Cc1cccc2c(=O)n(C(=O)c3ccccc3)c(N)nc12 | 7.2% | 20µM* | i | · | · | i
CCC(NC(=O)CC[C@H]1O[C@@H](n2cc(C)c(=O)[nH]c2=O)C[C@@H]1O)c1ccccc1 (stereo partly specified) | -11.3% | 17.2% | i | 7.0% | -1.4% | i
COC(=O)c1cc(=O)n(Cc2ccc(F)cc2)c(=Nc2ccccc2)s1 | -0.8% | -1.8% | i | 7.08µM* | ? | i
COC(=O)c1cn(NC(=O)c2cnccn2)c(=O)c2ccccc12 | 22.4µM* | ? | i | -1.9% | -11.1% | i
Cc1cccc(-n2nnc(C(=O)NC3CCCc4ccccc43)c2N)c1 (stereo unspecified) | 0.1% | 15.8µM* | i | -10.1% | ? | i
COc1ccc(Nc2ccc(C(=O)O)cc2[N+](=O)[O-])cc1 | 4.4% | ? | i | 16.9% | ? | i
COc1ccc2oc(C(=O)N3CCN(S(=O)(=O)c4ccc(F)cc4)CC3)c(C)c2c1 | 1.9% | ? | i | 0.3% | -1.9% | i
Nn1c(SCC(=O)N2c3ccccc3Sc3ccc(Cl)cc32)nnc1-c1cc(-c2ccc(F)cc2)n[nH]1 | · | · | 14.1µM* | · | · | ·
Cc1cccc(N2CCN(C(=O)C(C)n3nc(C)n4c(cc5occc54)c3=O)CC2)c1C (stereo unspecified) | 5.7% | 22.4µM*! | i | -5.3% | 14.0% | i
COc1ccccc1CNC(=O)CCn1c(=O)c2ccccc2n(CC(=O)Nc2ccc(C)cc2Cl)c1=O | · | -19.9% | i | · | · | i
